Only some compounds are listed: those with a hit (about 8.1% of all), similar ones and a draw of the others.
MCF10A rerep: A quantitative high throughput screen for small molecules that induce DNA re-replication in MCF 10a normal breast cells | MCF 10A DNA re-replication, Hoechst nuclear intensity, 48 h | Potency, µM (titrated, usually from 46.1 µM), for the others: at the highest dose activity, positive = re-replication, most hits filed as activators | 350,000 tested, 2.9% active; note: % of control where 0% means no effect; nearly all actives have a fitted effect of over 50% in size
KB-V1 cytotox: qHTS assay for MDR1-selective chemotherapeutics: Primary screen using the drug-selected MDR subline cells KB-V1 | KB-V1 MDR cells viability, CellTiter-Glo, 72 h | Potency, µM (doses to about 46.1 µM), hits mostly cytotoxic | 400,000 tested, 3.4% active; note: % is set by controls: 0 for no effect and ±100 for the full control effect; nearly all actives have a fitted effect of over 60% in size
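Cells of the MDR subline KB-V1 are plated, dosed with compound at multiple concentrations, and incubated 72 h at 37 degrees C; CellTiter-Glo is then added and luminescence read after 10 min.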
SW480 rerep: A quantitative high throughput screen for small molecules that induce DNA re-replication in SW480 colon adenocarcinoma cells; SW480 DNA re-replication, Hoechst DNA content imaging, 48 h; Potency, µM (titrated, usually from 46.1 µM), for the others: at the highest dose re-replication activation, usual class: activators; 340,000 tested, 1.8% active; AID 624297, 2012; note: % of control where 0% means no effect; nearly all actives have a fitted effect of over 55% in size
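Cells (250 per well) received 23 nL compound or DMSO by pin tool and were kept 48 hr at 37 C, 5% CO2. Nuclei were then stained with Hoechst for 40 min and scanned for DNA content.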
KB-3-1 tox: qHTS assay for MDR1-selective chemotherapeutics: Primary screen using the parental adenocarcinoma cell KB-3-1. KB-3-1 viability, CellTiter-Glo ATP luminescence, 72 h. Potency, µM (highest dose often 46.1 µM), usual class: cytotoxic. 400,000 tested, 1.4% active. AID 1347075, 2019; note: % is set by controls: 0 for no effect and ±100 for the full control effect; nearly all actives have a fitted effect of over 60% in size
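Cytotoxicity measured as CellTiter-Glo luminescence after 72 h at 37 C. Compound titrations were pinned onto drug-naive KB-3-1 parental adenocarcinoma cells grown in DMEM with 10% FBS, and normalized data fitted to concentration-response curves.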
ELG1 repair inh: qHTS screen for small molecules that inhibit ELG1-dependent DNA repair in human embryonic kidney (HEK293T) cells expressing luciferase-tagged ELG1. HEK293T ELG1-luciferase reporter, luminescence, 16 h; DNA damage induced by 5-fluorouridine. AID 504467, 2011. 330,000 tested, 2.3% active. Potency, µM (titrated, usually from 46.1 µM), for the others: top-dose activity change, negative = inhibition, actives largely listed as inhibitors; note: % is set by controls: 0 for no effect and ±100 for the full control effect; nearly all actives have a fitted effect of over 55% in size
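DMSO vehicle served as the neutral condition. Each well held 2,000 cells given 5-fluorouridine plus compound; after 16 hr at 37 °C/5% CO2, ONE-Glo was added and luciferase measured 30 min later.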
* = called active by the depositor; i = inactive; u = inconclusive; x = no result shown. Calls come from the whole dose curve; as a rule, active = well fitted curve in the direction sought with a large enough effect; inconclusive = small, poorly fitted or top-dose-only effect, or another doubt; inactive = no such curve, though single readings can be large; an effect the other way counts as inactive or inconclusive. Potency is the fitted concentration of half-maximal effect.

SMILES	MCF10A rerep	KB-V1 cytotox	SW480 rerep	KB-3-1 tox	ELG1 repair inh
Cc1ccc(N=c2c([N+](=O)[O-])nn(-c3ccc4c(c3)OCCO4)n2O)cc1F	u	i	13%	i	u
Cc1cccc(OCCNC(=O)CCNS(=O)(=O)c2ccc3ccccc3c2)c1	14%	18µM*	-1%	i	u
CCOc1ccc(NC(=O)c2ccc3snnc3c2)cc1	-2%	u	-10%	i	u
Nc1cc(N)nc(SCC(=O)Nc2ccc(Br)cc2Cl)n1	6%	i	0%	i	u
CC(=O)N1Cc2ccccc2C(C)CC12CCCC2 (stereo not drawn)	0%	i	-1%	i	u
O=C(N/N=C/c1cc([N+](=O)[O-])ccc1Cl)c1cc(-c2ccccc2)nc2ccccc12	2%	i	-2%	i	u
O=C(Nc1ccc(Cl)cc1)N1CCN(c2ccccc2)CC1	-9%	i	-13%	i	-7%
O=S1(=O)CCC(NC(=S)Nc2ccccc2)C1 (stereo not drawn)	1%	i	4.1µM*	i	1%
CCOC(=O)C1=C(CSc2nc3c(cc2C#N)CN(C)CC3)OC(N)=C(C#N)C1c1ccc(Cl)cc1 (stereo not drawn)	26µM*	i	u	i	-6%
c1ccc(-c2noc(CSc3nnnn3C3CCCCC3)n2)cc1	3%	18µM*	-5%	i	u
CC(C)(C)CC(=O)Nc1nnc(C(F)(F)F)s1	-1%	i	8%	i	-13%
CCCC(=O)c1cc2c(cc1NC(=O)CC)OCCO2	4%	i	-4%	i	-13%
Cc1c(C(=O)Nc2ccc(Cl)cc2)c2ccccn2c1C(=O)c1ccccc1	26µM*	u	u	u	12%
CC1CN(c2ccc([N+](=O)[O-])c(NCCOc3ccccc3)c2)CC(C)N1 (stereo not drawn)	17%	u	2%	i	12%
COc1cc(CNCCc2c[nH]c3ccccc23)cc(Cl)c1OCC(N)=O	u	i	-2%	i	2%
CCCC(C(=O)NC1CCCC1)N(C(=O)Cn1nnc(-c2ccc(C)o2)n1)C1CCCC1 (stereo not drawn)	16%	4.1µM*	u	i	u
CCOC(CNC(=O)Cn1nc(C)c2ccccc21)OCC	0.73µM*	i	-38%	u	13%
Cc1ccc(-c2nnc(-c3ccccc3)c(-c3ccccc3)n2)cc1	22%	18µM*	3%	i	13%
CCOc1ccc(-c2cc3nc(C4CCN(C(=O)OC(C)(C)C)CC4)c(C(=O)Nc4cccc(C(F)(F)F)c4)cn3n2)cc1	x	i	x	i	x
Nn1cnnc1SCC(=O)N(C1CCCCC1)C1CCCCC1	-23%	i	17%	i	8%
CCN(CC)S(=O)(=O)c1ccc(N2CCCC2)c(NC(=O)C2=COCCO2)c1	-10%	i	u	i	9%
CSc1cccc(NC(=S)N(CCCN2CCCC2)Cc2cccn2Cc2ccc(Cl)cc2)c1	21µM*	18µM*	u	i	-24%
Cc1ccc(Cn2c(=N)c(C(=O)NC3CCCCC3)cc3c(=O)n4ccccc4nc32)cc1	2.6µM*	i	2.3µM*	i	8%
Cc1sc(NC(=O)CSc2ncn(-c3ccccc3)n2)nc1-c1ccccc1	13%	23µM*	1%	u	u
CC1Cc2ccccc2N1C(=O)CSC1=NCCS1 (stereo not drawn)	8%	i	-3%	i	-2%
O=C(Cc1cc(=O)[nH]c(=O)[nH]1)NCC1CCCO1 (stereo not drawn)	0%	i	-5%	i	6%
CC1(C)CC(=O)C2=C(C1)NC1=C(C(=O)c3ccccc31)C2c1ccc(Cl)cc1 (stereo not drawn)	u	15µM*	3%	u	u

Compound activity as filed in PubChem BioAssay.
